Test results from PubChem BioAssay (EPA / NIEHS).
Active and inactive are the calls of the source. Rule for the calls: active = hit-call score of the fitted dose curve at least 0.9, where 1 is the maximum; inactive = score below 0.9.

How the values were obtained:
[1] = ATG_E_Box_CIS: Attagene CIS-FACTORIAL HepG2 Assay for human Enhancer Box (E-box) (AID 2282936); details: HepG2 E-box cis-reporter transcription, actives raise or lower the signal
Outline: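 DMSO served as negative control and baseline for bidirectional fitting. Human hepatoma HepG2 cells, transiently transfected with cis-reporter constructs, were dosed 24 h; reporter mRNA read by RT-PCR and capillary electrophoresis.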

[2] = ATG_M_61_CIS: Attagene CIS-FACTORIAL HepG2 Assay for M61 Transcription Factor (Internal Marker) (AID 2282937); details: HepG2 Attagene CIS-FACTORIAL M61 internal marker reporter; actives raise or lower the signal
Outline: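 This endpoint serves as an internal background control within a multiplexed HepG2 cis-reporter panel. Cells are exposed for 24 h; reporter mRNA is amplified, fluorescently labelled and sized by capillary electrophoresis, with DMSO as negative control.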

[3] = ATG_EGR_CIS: Attagene CIS-FACTORIAL HepG2 Assay for human Early Growth Response 1 (EGR1) (AID 2282938); details: HepG2 Attagene CIS-FACTORIAL EGR reporter mRNA; actives raise or lower the signal
Outline: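 HepG2, transient MRTU transfection (cis promoters), 24 h compound. RNA → RT (oligo-dT) → PCR → 6-FAM labelling → HpaI cut → CE fluorescence. Bidirectional fit, DMSO baseline.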

[4] = ATG_M_19_CIS: Attagene CIS-FACTORIAL HepG2 Assay for M19 Transcription Factor (Internal Marker) (AID 2282939); details: HepG2 Attagene CIS-FACTORIAL M19 internal marker reporter; actives raise or lower the signal
Outline: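 HepG2 cells transiently transfected with cis-regulated multiple reporter transcription units were dosed for 24 h; reporter mRNA was quantified by RT-PCR, 6-FAM primer-extension labelling, HpaI digestion and capillary electrophoresis, with bidirectional fitting against DMSO baseline.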

[5] = ATG_ERE_CIS: Attagene CIS-FACTORIAL HepG2 Assay for Estrogen Response Element (ERE) (AID 2282940); details: HepG2 ERE cis-reporter, Attagene RNA transcript; actives raise or lower the signal
Outline: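 HepG2 cells transiently transfected with cis-promoter-driven multiplexed reporter transcription units report endogenous TF activity. After 24 h compound exposure, reporter mRNA is quantified by RT-PCR with capillary electrophoresis fluorescence; bidirectional fitting versus DMSO baseline.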

[6] = ATG_Ets_CIS: Attagene CIS-FACTORIAL HepG2 Assay for human Erythroblast Transformation Specific (ETS) (AID 2282941); details: HepG2 ETS cis-reporter transcription, actives raise or lower the signal
Outline: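 After transient cis-reporter transfection, HepG2 cells receive test chemical for 24 h. Reporter mRNA levels, measured by RT-PCR and capillary electrophoresis fluorescence, are analysed bidirectionally relative to the DMSO baseline.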

[7] = target: Hepatocyte nuclear factor 3-beta (Homo sapiens) (UniProt Q9Y261); assay: ATG_FoxA2_CIS: Attagene CIS-FACTORIAL HepG2 Assay for human Forkhead box A2 (FOXA2) (AID 2282942); details: HepG2 cis-reporter transcription factor activity, 24 h; actives raise or lower the signal
Outline: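 Cells: HepG2, transient multiplex reporter transfection. Exposure 24 h. Detection: reporter-specific RT-PCR, fluorescent labelling, restriction digest, capillary electrophoresis. Analysis: bidirectional curve fit, DMSO as negative control.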

[8] = ATG_GATA_CIS: Attagene CIS-FACTORIAL HepG2 Assay for human GATA Binding Protein (AID 2282944); details: HepG2 GATA cis-element reporter, Attagene multiplex mRNA; actives raise or lower the signal
Outline: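 HepG2 cells transiently transfected with multiplexed cis-element reporter units reflecting endogenous transcription factor activity; reporter mRNA measured after 24 h dosing by RT-PCR, 6-FAM labeling, HpaI digestion and capillary electrophoresis. Bidirectional fitting versus DMSO baseline.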

[9] = ATG_GLI_CIS: Attagene CIS-FACTORIAL HepG2 Assay for human Zinc Finger Protein GLI1 (AID 2282945); details: HepG2, Attagene cis-factorial reporter mRNA, GLI element; actives raise or lower the signal
Outline: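 Bidirectional curve fits relative to DMSO, using reporter mRNA levels from RT-PCR plus capillary electrophoresis. Cells were HepG2 transiently carrying cis-regulated reporter constructs, harvested 24 h after dosing.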

[10] = target: Bile acid receptor (Homo sapiens) (UniProt Q96RI1); assay: ATG_IR1_CIS: Attagene CIS-FACTORIAL HepG2 Assay for human Nuclear Receptor Subfamily 1 Group H Member 4 (NR1H4), IR1 submotif (AID 2282946); details: IR1 reporter transcription, actives raise or lower the signal
Outline: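 Cells (human HepG2) carry transiently transfected cis-promoter reporter transcription units. Compounds are incubated 24 h, total RNA is reverse-transcribed and amplified, and labelled fragments are resolved by capillary electrophoresis. Curves use DMSO as baseline.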

[11] = ATG_GRE_CIS: Attagene CIS-FACTORIAL HepG2 Assay for human Glucocorticoid Response Elements (GRE) (AID 2282947); details: HepG2 GRE cis-reporter, Attagene multiplex mRNA; actives raise or lower the signal
Outline: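 Assay uses human hepatoma HepG2 cells transfected with cis-promoter reporter units, exposed 24 h. mRNA from reporters detected by RT-PCR plus capillary electrophoresis; DMSO serves as negative control and baseline.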

[12] = ATG_ISRE_CIS: Attagene CIS-FACTORIAL HepG2 Assay for human Interferon Regulatory Factor 1 (IRF1) binding to an Interferon-Stimulated Response Element (ISRE) (AID 2282948); details: HepG2 ISRE cis-reporter (Attagene), mRNA transcription readout; actives raise or lower the signal
Outline: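 Quantitation relies on labelled RT-PCR fragments separated by capillary electrophoresis. Human HepG2 cells bearing cis-promoter reporter constructs were treated 24 h; DMSO served as baseline for bidirectional fitting.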

[13] = ATG_M_32_CIS: Attagene CIS-FACTORIAL HepG2 Assay for M32 Transcription Factor (Internal Marker) (AID 2282949); details: HepG2 Attagene cis-factorial M32 reporter, mRNA; actives raise or lower the signal;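 note: background control marker of the multiplexed CIS panel rather than a real target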
Outline: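 Following 24 h chemical exposure of HepG2 cells transiently expressing cis-promoter reporter constructs, reporter transcript levels were determined by RT-PCR with fluorescent labelling and capillary electrophoresis, then fitted bidirectionally against DMSO.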

[14] = ATG_M_06_CIS: Attagene CIS-FACTORIAL HepG2 Assay for M06 Transcription Factor (Internal Marker) (AID 2282950); details: HepG2 Attagene CIS-FACTORIAL M06 internal marker reporter; actives raise or lower the signal
Outline: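 HepG2 cells transiently transfected with cis-regulated multiple reporter transcription units were exposed to chemical for 24 h; reporter mRNA was quantified by RT-PCR, 6-FAM primer labelling, HpaI digestion and capillary electrophoresis, fitted bidirectionally against DMSO.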

[15] = target: Hypoxia-inducible factor 1-alpha (Homo sapiens) (UniProt Q16665); assay: ATG_HIF1a_CIS: Attagene CIS-FACTORIAL HepG2 Assay for human Hypoxia Inducible Factor 1 (HIF1A) (AID 2282951); details: HepG2 Attagene cis-factorial HIF1a reporter transcription; actives raise or lower the signal
Outline: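 HepG2, transient cis-reporter library, 24 h dosing. RNA → RT (oligo dT) → PCR → 6-FAM primer extension → HpaI → CE. Bidirectional curve fit vs DMSO.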

[16] = target: Hepatocyte nuclear factor 6 (Homo sapiens) (UniProt Q9UBC0); assay: ATG_HNF6_CIS: Attagene CIS-FACTORIAL HepG2 Assay for human Hepatocyte Nuclear Factor 6 (HNF6) (AID 2282952); details: HepG2 Attagene cis-factorial HNF6 reporter transcription; actives raise or lower the signal
Outline: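 Reporter mRNA induction or loss in HepG2 after 24 h exposure; transient cis-MRTU transfection; fragments quantified by capillary electrophoresis; bidirectional analysis, DMSO as negative control.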

[17] = target: Heat shock factor protein 1 (Homo sapiens) (UniProt Q00613); assay: ATG_HSE_CIS: Attagene CIS-FACTORIAL HepG2 Assay for human Heat Shock Transcription Factor 1 (HSE) (AID 2282953); details: HepG2 HSE cis-reporter, Attagene RNA transcription; actives raise or lower the signal
Outline: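 HepG2 cells transiently transfected with multiple reporter transcription units under cis-regulatory promoter control, measuring endogenous transcription factor activity. After 24 h chemical exposure, reporter mRNA quantified by RT-PCR, fluorescent labelling, HpaI digestion and capillary electrophoresis; bidirectional fit versus DMSO.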

[18] = ATG_MRE_CIS: Attagene CIS-FACTORIAL HepG2 Assay for human Metal Responsive Element (MRE) (AID 2282954); details: HepG2 MRE cis-reporter transcription, Attagene multiplex; actives raise or lower the signal
Outline: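 After a 24 h chemical exposure, transiently transfected HepG2 cells yield RNA whose reporter sequences are amplified, FAM-labelled and sized by capillary electrophoresis. Curves are fitted bidirectionally relative to DMSO.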

[19] = ATG_FoxO_CIS: Attagene CIS-FACTORIAL HepG2 Assay for human Forkhead box O (FoxO) (AID 2282943); details: HepG2 Attagene cis-reporter, FoxO element, mRNA; actives raise or lower the signal
Outline: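 HepG2, transient MRTU transfection (cis element, endogenous TFs). Dose 24 h. TriZol RNA → oligo(dT) RT → PCR → 6-FAM primer extension → HpaI cut → CE. Gain/loss vs DMSO.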

[20] = ATG_PBREM_CIS: Attagene CIS-FACTORIAL HepG2 Assay for human Phenobarbital-responsive Enhancer Module (PBREM) (AID 2282955); details: HepG2 PBREM cis-reporter, Attagene multiplexed transcription; actives raise or lower the signal
Outline: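 HepG2, transient MRTU transfection, 24 h dosing; RNA → oligo(dT) RT → PCR → 6-FAM extension → HpaI → CE. Bidirectional fit vs DMSO.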

Measured: AC50

Heat shock factor protein 1 (Homo sapiens), sequence (Q00613 whole entry, looked up): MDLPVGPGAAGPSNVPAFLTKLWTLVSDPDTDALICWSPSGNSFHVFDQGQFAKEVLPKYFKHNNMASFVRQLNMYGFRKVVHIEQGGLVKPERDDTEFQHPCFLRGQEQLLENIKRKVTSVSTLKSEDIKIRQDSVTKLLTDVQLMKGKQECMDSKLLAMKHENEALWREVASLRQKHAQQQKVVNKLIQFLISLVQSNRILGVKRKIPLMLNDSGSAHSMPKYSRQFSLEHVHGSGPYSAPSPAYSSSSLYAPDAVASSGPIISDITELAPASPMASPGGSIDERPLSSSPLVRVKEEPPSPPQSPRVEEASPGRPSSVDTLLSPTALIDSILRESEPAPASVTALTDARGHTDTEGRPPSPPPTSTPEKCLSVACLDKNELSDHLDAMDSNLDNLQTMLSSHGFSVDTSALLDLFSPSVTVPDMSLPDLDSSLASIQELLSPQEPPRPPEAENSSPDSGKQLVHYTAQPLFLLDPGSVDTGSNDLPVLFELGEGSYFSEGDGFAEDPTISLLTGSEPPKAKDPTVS
Hepatocyte nuclear factor 3-beta (Homo sapiens), sequence (Q9Y261 whole entry, looked up): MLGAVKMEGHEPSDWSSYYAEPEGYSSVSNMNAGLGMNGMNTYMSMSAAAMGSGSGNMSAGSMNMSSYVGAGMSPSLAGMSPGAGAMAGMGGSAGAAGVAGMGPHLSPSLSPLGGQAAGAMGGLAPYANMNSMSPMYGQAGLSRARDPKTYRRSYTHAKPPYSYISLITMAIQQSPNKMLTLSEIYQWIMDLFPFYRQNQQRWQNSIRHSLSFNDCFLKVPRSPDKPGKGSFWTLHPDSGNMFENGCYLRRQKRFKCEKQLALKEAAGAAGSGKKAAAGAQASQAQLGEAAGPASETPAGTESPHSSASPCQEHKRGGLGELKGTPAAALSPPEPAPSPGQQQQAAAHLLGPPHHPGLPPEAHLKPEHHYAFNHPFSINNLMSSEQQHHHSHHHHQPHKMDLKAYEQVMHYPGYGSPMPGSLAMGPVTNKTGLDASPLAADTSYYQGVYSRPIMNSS
Hepatocyte nuclear factor 6 (Homo sapiens), sequence (Q9UBC0 whole entry, looked up, the tested form may be a part): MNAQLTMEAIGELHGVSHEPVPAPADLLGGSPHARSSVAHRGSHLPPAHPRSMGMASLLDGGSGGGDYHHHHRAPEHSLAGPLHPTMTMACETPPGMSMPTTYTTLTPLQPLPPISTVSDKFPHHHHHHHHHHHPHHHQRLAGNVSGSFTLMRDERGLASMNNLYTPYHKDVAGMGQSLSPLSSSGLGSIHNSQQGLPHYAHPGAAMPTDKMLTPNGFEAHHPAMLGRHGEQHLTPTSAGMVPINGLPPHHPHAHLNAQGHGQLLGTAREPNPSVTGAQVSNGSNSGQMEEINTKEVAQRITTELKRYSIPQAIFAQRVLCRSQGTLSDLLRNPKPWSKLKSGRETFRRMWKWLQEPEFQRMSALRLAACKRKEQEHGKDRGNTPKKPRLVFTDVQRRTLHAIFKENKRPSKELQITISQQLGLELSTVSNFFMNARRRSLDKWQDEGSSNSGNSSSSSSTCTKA
Bile acid receptor (Homo sapiens), sequence (Q96RI1 whole entry, looked up, the tested form may be a part): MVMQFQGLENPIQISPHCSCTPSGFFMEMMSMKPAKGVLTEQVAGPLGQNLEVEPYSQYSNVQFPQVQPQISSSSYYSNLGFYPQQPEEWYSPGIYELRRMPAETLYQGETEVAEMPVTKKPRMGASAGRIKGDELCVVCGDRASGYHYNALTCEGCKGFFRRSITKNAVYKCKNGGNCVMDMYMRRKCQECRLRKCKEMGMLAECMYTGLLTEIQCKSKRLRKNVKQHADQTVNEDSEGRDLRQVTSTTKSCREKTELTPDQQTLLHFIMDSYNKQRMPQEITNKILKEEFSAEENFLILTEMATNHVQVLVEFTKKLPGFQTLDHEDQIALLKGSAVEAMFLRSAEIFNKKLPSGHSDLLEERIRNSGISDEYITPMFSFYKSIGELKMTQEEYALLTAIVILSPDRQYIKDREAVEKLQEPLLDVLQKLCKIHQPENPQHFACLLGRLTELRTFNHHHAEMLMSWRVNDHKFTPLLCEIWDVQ
Hypoxia-inducible factor 1-alpha (Homo sapiens), sequence (Q16665 whole entry, looked up): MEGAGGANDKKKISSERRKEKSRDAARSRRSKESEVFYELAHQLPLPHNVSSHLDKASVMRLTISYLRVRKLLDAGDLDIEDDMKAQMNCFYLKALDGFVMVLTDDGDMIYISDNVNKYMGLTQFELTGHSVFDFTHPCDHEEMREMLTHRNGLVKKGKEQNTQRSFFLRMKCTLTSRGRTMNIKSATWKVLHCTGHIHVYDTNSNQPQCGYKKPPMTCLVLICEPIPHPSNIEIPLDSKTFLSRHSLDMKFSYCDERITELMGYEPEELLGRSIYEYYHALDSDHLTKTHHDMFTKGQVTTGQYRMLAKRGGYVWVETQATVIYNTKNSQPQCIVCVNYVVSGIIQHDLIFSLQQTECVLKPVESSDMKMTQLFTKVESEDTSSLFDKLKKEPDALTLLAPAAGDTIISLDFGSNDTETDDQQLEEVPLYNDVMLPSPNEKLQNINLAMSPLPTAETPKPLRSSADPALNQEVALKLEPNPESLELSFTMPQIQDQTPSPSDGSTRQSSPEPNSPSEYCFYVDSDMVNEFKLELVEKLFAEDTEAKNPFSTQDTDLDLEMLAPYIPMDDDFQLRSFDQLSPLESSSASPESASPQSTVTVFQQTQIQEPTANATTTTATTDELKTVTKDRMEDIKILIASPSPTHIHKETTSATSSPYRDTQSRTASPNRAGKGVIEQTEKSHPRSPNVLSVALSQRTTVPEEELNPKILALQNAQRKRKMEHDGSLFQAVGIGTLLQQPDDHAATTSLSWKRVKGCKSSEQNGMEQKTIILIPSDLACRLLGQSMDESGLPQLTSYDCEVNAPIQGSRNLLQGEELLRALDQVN

CC[C@H](C)C(=O)O[C@H]1C[C@@H](C)C=C2C=C[C@H](C)[C@H](CC[C@@H]3C[C@@H](O)CC(=O)O3)[C@H]21
active: [5] 8.11 µM | [18] 10.5 µM
not listed: [19] | [20]
inactive: all other assays above

CC[C@H]1CC[C@H](NCc2cc3c(cc2OC)[C@H]2C[C@H]2C(=O)N3C)[C@H](c2ccccc2)N1
active: [3] 71.3 µM | [6] 100 µM | [19] 100 µM | [11] 69 µM | [12] 80.9 µM | [17] 71.5 µM
not listed: [4] | [10] | [18] | [20]
inactive: all other assays above

CCCCC(CC)COC(=O)CCCCCCCCC(=O)OCC(CC)CCCC (centres undefined)
not listed: [7] | [15]
inactive: all other assays above

Clc1nc(Cl)c(Cl)c(Cl)c1Cl
not listed: [5] | [7] | [10] | [15] | [20]
inactive: all other assays above

CCOc1cccc(-n2cc(C(=O)N3CCN(c4cc(C(=O)O)c5ccccc5c4)CC3)nc2-c2ccc(C)cc2)c1
active: [3] 27.1 µM | [10] 24.8 µM | [12] 22.8 µM | [17] 61.4 µM
not listed: [5] | [15] | [18]
inactive: all other assays above

O=C(NS(=O)(=O)/C=C/c1ccccc1)c1ccc(F)cc1Cl
not listed: [4] | [7] | [10] | [11] | [18]
inactive: all other assays above

CCCCCCc1ccc(O)cc1O
active: [3] 52.7 µM | [12] 55.7 µM | [15] 50.7 µM | [18] 54.1 µM
not listed: [4] | [5] | [7] | [10] | [19]
inactive: all other assays above
